Data on 33 molecules can be found in PubChem BioAssay (EPA / NIEHS).

SMILES strings stand for the structures. Activity calls are given as the source filed them. How the source made its calls: active means hit-call score of the fitted dose curve at least 0.9, where 1 is the maximum; inactive means score below 0.9.

As usually defined, the AC50 is the concentration giving half of the maximal activity seen.

Read-out in one experiment: Plasminogen activator inhibitor-1 (PAI1), SERPINE1 (gene 5054)
Description: BSK_hDFCGF_PAI1: BioMAP Diversity Plus: hDFCGF Assay for Plasminogen activator inhibitor-1 (PAI1) Biomarker Activity (AID 2283066). Conditions: primary human foreskin fibroblasts; actives raise or lower the signal. The essentials: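 PAI-1 levels in human dermal foreskin fibroblasts were quantified by ELISA 24 h after dosing, with gain or loss analysed against DMSO. Overt cytotoxicity was checked by sulforhodamine B total-protein staining in parallel cultures.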
For `CCCCCCCCCCCCc1cccc(S(=O)(=O)O)c1`, the AC50 is 9.68 µM (active).

Take `CC(C)N(C(=O)CCl)c1ccccc1`: the AC50 was 4.77 µM (active).

For the molecule `CN(C)C(=S)S`, the AC50 was 33.6 µM (active).

For `Oc1c(Br)cc(Br)cc1Br`, the AC50 is 20 µM (active).

For `C[C@]12CC[C@@H](O)C[C@@H]1CC[C@@H]1[C@@H]2CC[C@]2(C)C(=O)CC[C@@H]12`, the outcome was inactive.

In the case of `O=C(O)COc1cc(Cl)c(Cl)cc1Cl`, the outcome was inactive.

On to `Cc1ccc(OP(=O)(Oc2ccc(C)cc2C)Oc2ccc(C)cc2C)c(C)c1`, for which the AC50 was 0.445 µM (active).

Regarding `C=CC(Cl)CCl` (centres undefined), the result was inactive.

As for `[Cl][Sn]([c]1ccccc1)([c]1ccccc1)[c]1ccccc1`, the AC50 was 0.114 µM (active).

Turning to `COc1ccccc1N`, the result was inactive.

In the case of `Cc1cccc(OP(=O)(Oc2cccc(C)c2)Oc2cccc(C)c2)c1`, the AC50 is 0.0473 µM (active).

On to `N#Cc1cccnc1`, for which the outcome was inactive.

Regarding `OC(Cc1ccccc1Cl)(Cn1[nH]cnc1=S)C1(Cl)CC1` (centres undefined), the result was inactive.

With `CC1(C)[C@H](C(=O)O[C@H](C#N)c2cccc(Oc3ccccc3)c2)[C@@H]1/C=C(\Cl)C(F)(F)F`, the outcome was inactive.

With `CCCCCCCCCCCCN(C)C`, the outcome was inactive.

For the molecule `OCCCCO`, the result was inactive.

In the case of `Nc1ccc(N)cc1`, the outcome was inactive.

Regarding `COCC(=O)N(c1c(C)cccc1C)[C@H](C)C(=O)OC`, the outcome was inactive.

Regarding `CCOP(=S)(OCC)OP(=S)(OCC)OCC`, the result was inactive.

Take `Clc1cccc(Cl)c1`: the result was inactive.

On to `OC(Cc1ccccc1Cl)(Cn1cncn1)C1(Cl)CC1` (centres undefined), for which the result was inactive.

Turning to `Clc1cccc(Cl)c1Cl`, the outcome was inactive.

As for `NC(=O)CCl`, the result was inactive.

Take `O=C(N[C@H]1CN2CCC1CC2)c1ccc2c(c1)OCCO2`: the outcome was inactive.

`c1ccc(-c2cccc(-c3ccccc3)c2)cc1`: the AC50 is 20 µM (active).

`Cc1c([N+](=O)[O-])c(C)c([N+](=O)[O-])c(C(C)(C)C)c1[N+](=O)[O-]`: the AC50 was 29.5 µM (active).

On to `CCCCN(CCCC)C(=S)[S-].CCCCN(CCCC)C(=S)[S-].[Ni+2]`, for which the outcome was inactive.

`O=C(CCl)NCO`: the result was inactive.

Regarding `Cc1cc(Cl)ccc1N`, the outcome was inactive.

Consider `Oc1cc(Cl)c(Cl)cc1Cl`, for which the AC50 was 34 µM (active).

Turning to `CCOC(=O)CCN(SN(C)C(=O)Oc1cccc2c1OC(C)(C)C2)C(C)C`, the AC50 was 28.7 µM (active).

Regarding `CCCCOC(=O)COC(=O)c1ccccc1C(=O)OCCCC`, the outcome was inactive.

`N#CCCC(Br)(C#N)CBr` (centres undefined): the AC50 is 9.61 µM (active).

Read-out in a further experiment: Intercellular Adhesion Molecule 1 (ICAM1), ICAM1 (gene 3383)
The experiment is described as follows: BSK_KF3CT_ICAM1: BioMAP Diversity Plus: KF3CT Assay for Intercellular Adhesion Molecule 1 (ICAM1) Biomarker Activity (AID 2283067). Conditions: primary human keratinocytes with fibroblasts; actives raise or lower the signal. Summed up:
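Human keratinocyte plus foreskin fibroblast primary co-culture was exposed to chemical for 24 h. ICAM-1 was then quantified by ELISA, and the data were fit bidirectionally against DMSO as the negative control and baseline.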
Take `CCCCCCCCCCCCc1cccc(S(=O)(=O)O)c1`: the AC50 is 28.4 µM (active).

In the case of `CC(C)N(C(=O)CCl)c1ccccc1`, the AC50 was 28.5 µM (active).

On to `CN(C)C(=S)S`, for which the outcome was inactive.

Turning to `Oc1c(Br)cc(Br)cc1Br`, the result was inactive.

Regarding `C[C@]12CC[C@@H](O)C[C@@H]1CC[C@@H]1[C@@H]2CC[C@]2(C)C(=O)CC[C@@H]12`, the result was inactive.

With `O=C(O)COc1cc(Cl)c(Cl)cc1Cl`, the outcome was inactive.

Turning to `Cc1ccc(OP(=O)(Oc2ccc(C)cc2C)Oc2ccc(C)cc2C)c(C)c1`, the result was inactive.

On to `C=CC(Cl)CCl` (centres undefined), for which the result was inactive.

On to `[Cl][Sn]([c]1ccccc1)([c]1ccccc1)[c]1ccccc1`, for which the AC50 was 0.334 µM (active).

Take `COc1ccccc1N`: the outcome was inactive.

As for `Cc1cccc(OP(=O)(Oc2cccc(C)c2)Oc2cccc(C)c2)c1`, the outcome was inactive.

Consider `N#Cc1cccnc1`, for which the result was inactive.

For the molecule `OC(Cc1ccccc1Cl)(Cn1[nH]cnc1=S)C1(Cl)CC1` (centres undefined), the result was inactive.

For the molecule `CC1(C)[C@H](C(=O)O[C@H](C#N)c2cccc(Oc3ccccc3)c2)[C@@H]1/C=C(\Cl)C(F)(F)F`, the outcome was inactive.

On to `CCCCCCCCCCCCN(C)C`, for which the result was inactive.

In the case of `OCCCCO`, the result was inactive.

With `Nc1ccc(N)cc1`, the outcome was inactive.

On to `COCC(=O)N(c1c(C)cccc1C)[C@H](C)C(=O)OC`, for which the result was inactive.

For `CCOP(=S)(OCC)OP(=S)(OCC)OCC`, the result was inactive.

For `Clc1cccc(Cl)c1`, the outcome was inactive.

With `OC(Cc1ccccc1Cl)(Cn1cncn1)C1(Cl)CC1` (centres undefined), the result was inactive.

Turning to `Clc1cccc(Cl)c1Cl`, the outcome was inactive.

`NC(=O)CCl`: the outcome was inactive.

In the case of `O=C(N[C@H]1CN2CCC1CC2)c1ccc2c(c1)OCCO2`, the outcome was inactive.

Regarding `c1ccc(-c2cccc(-c3ccccc3)c2)cc1`, the result was inactive.

Regarding `Cc1c([N+](=O)[O-])c(C)c([N+](=O)[O-])c(C(C)(C)C)c1[N+](=O)[O-]`, the result was inactive.

For the molecule `CCCCN(CCCC)C(=S)[S-].CCCCN(CCCC)C(=S)[S-].[Ni+2]`, the result was inactive.

Take `O=C(CCl)NCO`: the result was inactive.

As for `Cc1cc(Cl)ccc1N`, the result was inactive.

For the molecule `Oc1cc(Cl)c(Cl)cc1Cl`, the outcome was inactive.

Take `CCOC(=O)CCN(SN(C)C(=O)Oc1cccc2c1OC(C)(C)C2)C(C)C`: the result was inactive.

In the case of `CCCCOC(=O)COC(=O)c1ccccc1C(=O)OCCCC`, the result was inactive.

Take `N#CCCC(Br)(C#N)CBr` (centres undefined): the AC50 was 26.8 µM (active).

Read-out in a further experiment: Interferon-gamma inducible Protein 10 (IP10), CXCL10 (gene 3627)
The experiment is described as follows: BSK_KF3CT_IP10: BioMAP Diversity Plus: KF3CT Assay for Interferon-gamma inducible Protein 10 (IP10) Biomarker Activity (AID 2283068). The settings on record: primary human keratinocytes with fibroblasts; actives raise or lower the signal. The essentials:
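Signal is secreted/surface IP-10 by ELISA in a human primary skin co-culture of keratinocytes and foreskin fibroblasts, taken 24 h post-dosing; DMSO served as negative control.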
Consider `CCCCCCCCCCCCc1cccc(S(=O)(=O)O)c1`, for which the concentration at half-maximal activity (AC50) was 16.5 µM (active).

With `CC(C)N(C(=O)CCl)c1ccccc1`, the AC50 is 20 µM (active).

As for `CN(C)C(=S)S`, the outcome was inactive.

Turning to `Oc1c(Br)cc(Br)cc1Br`, the AC50 was 31.6 µM (active).

With `C[C@]12CC[C@@H](O)C[C@@H]1CC[C@@H]1[C@@H]2CC[C@]2(C)C(=O)CC[C@@H]12`, the outcome was inactive.

With `O=C(O)COc1cc(Cl)c(Cl)cc1Cl`, the result was inactive.

Consider `Cc1ccc(OP(=O)(Oc2ccc(C)cc2C)Oc2ccc(C)cc2C)c(C)c1`, for which the result was inactive.

Take `C=CC(Cl)CCl` (centres undefined): the outcome was inactive.

Consider `[Cl][Sn]([c]1ccccc1)([c]1ccccc1)[c]1ccccc1`, for which the AC50 is 0.14 µM (active).

On to `COc1ccccc1N`, for which the result was inactive.

As to `Cc1cccc(OP(=O)(Oc2cccc(C)c2)Oc2cccc(C)c2)c1`, the outcome was inactive.

Consider `N#Cc1cccnc1`, for which the outcome was inactive.

Take `OC(Cc1ccccc1Cl)(Cn1[nH]cnc1=S)C1(Cl)CC1` (centres undefined): the outcome was inactive.

In the case of `CC1(C)[C@H](C(=O)O[C@H](C#N)c2cccc(Oc3ccccc3)c2)[C@@H]1/C=C(\Cl)C(F)(F)F`, the outcome was inactive.

Turning to `CCCCCCCCCCCCN(C)C`, the outcome was inactive.

In the case of `OCCCCO`, the result was inactive.

With `Nc1ccc(N)cc1`, the result was inactive.

Consider `COCC(=O)N(c1c(C)cccc1C)[C@H](C)C(=O)OC`, for which the outcome was inactive.

Take `CCOP(=S)(OCC)OP(=S)(OCC)OCC`: the outcome was inactive.

As for `Clc1cccc(Cl)c1`, the outcome was inactive.

For the molecule `OC(Cc1ccccc1Cl)(Cn1cncn1)C1(Cl)CC1` (centres undefined), the outcome was inactive.

On to `Clc1cccc(Cl)c1Cl`, for which the outcome was inactive.

`NC(=O)CCl`: the result was inactive.

Regarding `O=C(N[C@H]1CN2CCC1CC2)c1ccc2c(c1)OCCO2`, the outcome was inactive.

In the case of `c1ccc(-c2cccc(-c3ccccc3)c2)cc1`, the outcome was inactive.

For `Cc1c([N+](=O)[O-])c(C)c([N+](=O)[O-])c(C(C)(C)C)c1[N+](=O)[O-]`, the AC50 was 32.4 µM (active).

With `CCCCN(CCCC)C(=S)[S-].CCCCN(CCCC)C(=S)[S-].[Ni+2]`, the outcome was inactive.

As to `O=C(CCl)NCO`, the outcome was inactive.

On to `Cc1cc(Cl)ccc1N`, for which the outcome was inactive.

`Oc1cc(Cl)c(Cl)cc1Cl`: the result was inactive.

For `CCOC(=O)CCN(SN(C)C(=O)Oc1cccc2c1OC(C)(C)C2)C(C)C`, the result was inactive.

In the case of `CCCCOC(=O)COC(=O)c1ccccc1C(=O)OCCCC`, the result was inactive.

For the molecule `N#CCCC(Br)(C#N)CBr` (centres undefined), the AC50 is 33.1 µM (active).
